IDE exosite FP: insulin-degrading enzyme (human) exo-site inhibition | AID 1259349 | actives 6.3% (n = 17,000) | purified IDE, FL-6b probe fluorescence polarization; active compounds read low | P14735 | z-score at 20 µM;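 active = z-score of -3 or lower, meaning strong loss of probe binding signal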;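 note: His-tagged human IDE residues 42-1019 made in E. coli with 30 nM FL-6b probe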
Target sequence (P14735 42-1019 limits assumed): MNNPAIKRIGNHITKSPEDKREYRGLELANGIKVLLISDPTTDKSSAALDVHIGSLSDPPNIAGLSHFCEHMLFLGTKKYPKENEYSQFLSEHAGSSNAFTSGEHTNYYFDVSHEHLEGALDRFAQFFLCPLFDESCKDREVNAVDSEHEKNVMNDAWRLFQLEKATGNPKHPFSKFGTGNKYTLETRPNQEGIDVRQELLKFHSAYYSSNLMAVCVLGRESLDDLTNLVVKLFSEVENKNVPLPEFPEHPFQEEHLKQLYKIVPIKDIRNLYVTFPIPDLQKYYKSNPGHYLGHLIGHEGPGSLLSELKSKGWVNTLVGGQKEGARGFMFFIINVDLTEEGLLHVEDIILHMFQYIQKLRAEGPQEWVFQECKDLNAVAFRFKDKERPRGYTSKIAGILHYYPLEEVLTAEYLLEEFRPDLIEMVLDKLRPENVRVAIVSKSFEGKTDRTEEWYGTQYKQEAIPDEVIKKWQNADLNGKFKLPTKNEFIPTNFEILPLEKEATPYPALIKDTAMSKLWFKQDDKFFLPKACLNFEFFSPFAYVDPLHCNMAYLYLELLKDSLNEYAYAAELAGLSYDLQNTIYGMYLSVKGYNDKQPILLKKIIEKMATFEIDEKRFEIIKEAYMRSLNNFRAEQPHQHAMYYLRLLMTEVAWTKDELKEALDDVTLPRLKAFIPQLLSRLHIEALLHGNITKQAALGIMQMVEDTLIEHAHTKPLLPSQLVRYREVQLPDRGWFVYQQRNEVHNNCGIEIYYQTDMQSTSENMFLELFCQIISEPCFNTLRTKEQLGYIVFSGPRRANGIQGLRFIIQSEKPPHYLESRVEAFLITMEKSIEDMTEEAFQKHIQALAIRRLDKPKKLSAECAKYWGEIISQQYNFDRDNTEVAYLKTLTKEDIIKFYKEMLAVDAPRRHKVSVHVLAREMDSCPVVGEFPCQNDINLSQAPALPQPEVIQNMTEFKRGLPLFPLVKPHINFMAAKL
Of the large screens only hits and unclear results are named; the others gave an inactive call. Many of the other results were omitted from the sample, so hits are more common in it than they were.

CCC(=O)N1[C@H](CO)[C@@H](c2ccccc2)C12CN(C(=O)c1ccncc1)C2	none
CC(=O)N(Cc1cccc(F)c1)C[C@@H]1[C@@H](c2ccccc2)[C@@H](CO)N1C(C)=O	none
CC(=O)N1CCCCN2[C@@H](CO)[C@@H](c3ccc(-c4ccccc4)cc3)[C@@H]2C1	none
O=S(=O)(c1ccccc1F)N1CCCCN2[C@H](C1)[C@H](c1ccc(-c3cccnc3)cc1)[C@@H]2CO	none
COc1ccc(C#Cc2ccc([C@H]3[C@H](CO)N4CCCCN(Cc5ccncc5)C[C@@H]34)cc2)cc1	none
CS(=O)(=O)N1[C@H](C#N)[C@@H](c2ccccc2-c2ccccc2F)[C@H]1CO	none
OC[C@@H]1[C@H](c2ccc(C#Cc3ccccc3F)cc2)[C@H]2CN(CC3CCOCC3)CCCCN12	none
N#C[C@@H]1[C@@H](c2ccc(/C=C/c3ccccc3)cc2)[C@@H](CO)N1C(=O)Cc1ccccn1	IDE exosite FP -9.5
O=C(c1ccncc1)N1CCCCN2[C@H](CO)[C@@H](c3ccc(-c4ccccc4)cc3)[C@@H]2C1	none
N#C[C@H]1[C@H](c2ccccc2C2=CCCCC2)[C@@H](CO)N1C(=O)c1cccc(F)c1	none
C[C@@H]1CCn2cc(nn2)COC[C@H](Cc2ccccc2)NC1=O	none
CC(C)NC(=O)N1[C@@H]2CNC[C@H]1C2c1ccc(-c2cccc(C#N)c2)cc1 (some centres not stated)	none
CN1c2ccc(Br)cc2[C@H]2[C@H](CCN2C(=O)CN2CCOCC2)[C@H]1CO	none
COc1cccc(-c2ccc([C@H]3[C@H]4CN(C(=O)c5ccc6c(c5)OCO6)CCCCN4[C@H]3CO)cc2)c1	none
COc1ccc(C#Cc2ccc([C@H]3[C@H]4CN(C)CCCCN4[C@H]3CO)cc2)cc1	none
OC[C@H]1[C@@H](c2ccc(-c3cccc(F)c3)cc2)[C@@H]2CN(CCC(F)(F)F)CCCCN12	none
COc1cccc(-c2ccc([C@H]3[C@H]4CN(C(=O)c5ccc(F)cc5)CCCCN4[C@H]3CO)cc2)c1	none
COc1ccc2c3c([nH]c2c1)[C@@H](CO)NCC31CCN(Cc2ccc(F)cc2)CC1	none
O=C(NC1CCCC1)N1CCCCN2[C@H](C1)[C@@H](c1ccc(/C=C/c3ccccc3)cc1)[C@@H]2CO	IDE exosite FP -9.6
COc1cccc(S(=O)(=O)N2C[C@@H](O)COC[C@@H]3O[C@@H](CC(=O)NCCCN4CCOCC4)CC[C@H]32)c1	none
O=C(C1CCC1)N1CC(=O)N2[C@@H](CO)[C@H](c3ccc(C#Cc4cccc(F)c4)cc3)[C@@H]2C1	IDE exosite FP -3.4
CN(C)C(=O)c1cccc(-c2ccccc2[C@@H]2[C@@H](C#N)N(C(=O)C3CC3)[C@H]2CO)c1	none
O=S(=O)(Cc1ccccc1)N1CCCCN2[C@@H](CO)[C@@H](c3ccc(-c4ccccc4)cc3)[C@@H]2C1	none
Cc1ccc(-c2ccccc2[C@@H]2[C@H](C#N)N(C(=O)Cc3cccnc3)[C@H]2CO)cc1	none
O=C(C1CCC1)N1CC(=O)N2[C@H](CO)[C@H](c3ccc(-c4ccccc4F)cc3)[C@H]2C1	IDE exosite FP -11
CCCC(=O)Nc1ccc2c(c1)OC[C@H](C)NC[C@H](C)[C@@H](OC)CN(C)C2=O	none
COc1cccc(-c2ccc([C@@H]3[C@H](CO)N4CCCCN(C(=O)c5ccc(F)cc5)C[C@@H]34)cc2)c1	none
CCCC#Cc1ccc([C@@H]2[C@H]3CN(C(=O)Nc4ccccc4F)CC(=O)N3[C@H]2CO)cc1	none
CC(=O)N1CCCCN2[C@@H](CO)[C@H](c3ccc(-c4ccccc4)cc3)[C@@H]2C1	none
Cc1ccc(-c2ccc([C@H]3[C@@H](CO)N4CCCCN(C(=O)c5ccncc5)C[C@@H]34)cc2)cc1	none
OC[C@@H]1[C@@H](c2ccc(-c3ccccc3)cc2)[C@@H]2CN(Cc3ccccn3)CCCCN12	none
CCCNC(=O)Nc1ccc2c(c1)C(=O)N(C)[C@H]1CC[C@H](CC(=O)Nc3cc(F)ccc3F)O[C@@H]1CO2	none
Cc1ccc(-c2ccc([C@H]3[C@H](CO)N4CCCCN(C(=O)c5ccncc5)C[C@@H]34)cc2)cc1	none
CC(=O)NC[C@H]1[C@@H](c2ccc(C#C[C@@H](C)O)cc2)[C@@H](CO)N1Cc1ccccn1	none
CN(C)C(=O)c1cccc(-c2ccc([C@@H]3[C@H](C#N)N(C(=O)C4CC4)[C@H]3CO)cc2)c1	none
COc1cccc(-c2ccc([C@@H]3[C@@H](CO)N4CCCCN(C(=O)c5ccc(F)cc5)C[C@H]34)cc2)c1	none
COc1ccccc1C#Cc1ccc([C@H]2[C@@H](CO)N3CCCCN(S(C)(=O)=O)C[C@@H]23)cc1	IDE exosite FP -10
O=C(CN1CCOCC1)N1CCCCN2[C@H](CO)[C@H](c3ccc(Br)cc3)[C@@H]2C1	none
COCC#Cc1ccc([C@H]2[C@H](CO)N3CCCCN(Cc4cncnc4)C[C@@H]23)cc1	none
CC(=O)N(C[C@H]1N[C@H](CO)[C@@H]1c1ccc(-c2cccnc2)cc1)C1CCCC1	none
Cc1ccc(-c2ccc([C@H]3[C@@H](CO)N4CCCCN(C(=O)Nc5ccccc5)C[C@@H]34)cc2)cc1	none
O=C(Nc1ccccc1)N1CC(=O)N2[C@H](C1)[C@@H](c1ccc(C#Cc3cccnc3)cc1)[C@@H]2CO	none
COc1ccc(-c2ccc(C3[C@@H]4CN(C(=O)c5cnccn5)C[C@H]3N4)cc2)cc1 (some centres not stated)	none
O=C(Nc1ccccc1F)N1CCCCN2[C@@H](CO)[C@H](c3ccc(C#Cc4cccnc4)cc3)[C@@H]2C1	IDE exosite FP -4.7
CN1C[C@@H]2[C@H](c3ccccc31)[C@H](CO)N2Cc1ccccc1Cl	none
CN(C)C(=O)c1cccc(-c2ccc([C@H]3[C@@H](CO)N4CCCCN(CCC(F)(F)F)C[C@@H]34)cc2)c1	none
CCC(=O)N1CCCCN2[C@H](C1)[C@H](c1ccc(-c3cccnc3)cc1)[C@@H]2CO	none
COc1ccc(-c2ccc([C@@H]3[C@H]4CN(C(=O)c5ccc(F)cc5)CCCCN4[C@H]3CO)cc2)cc1	none
CO[C@H]1CN(C)C(=O)c2ccc(NC(=O)Nc3ccccc3)cc2OC[C@H](C)N(C(=O)CC2CC2)C[C@H]1C	none
CCc1cnc(N2[C@H](C#N)[C@H](c3ccc(-c4cccc(F)c4)cc3)[C@@H]2CO)s1	none
CC(C)C#Cc1ccc([C@H]2[C@H](CO)N3C(=O)CN(C(=O)Cc4ccccc4)C[C@@H]23)cc1	none
O=C1NCCOCc2cn(nn2)CC[C@H]1Cc1ccc(F)cc1	none
COc1ccccc1-c1ccc([C@@H]2[C@@H](CO)N3CCCCN(C(=O)CN4CCOCC4)C[C@@H]23)cc1	IDE exosite FP -6.5
COC(=O)c1ccc(CN2CC(=O)N3[C@H](CO)[C@@H](c4ccc(-c5ccccc5)cc4)[C@H]3C2)cc1	none
CC(C)NC(=O)N1CCCCN2[C@H](CO)[C@H](c3ccc(C4=CCCC4)cc3)[C@@H]2C1	none
CS(=O)(=O)N1[C@H](C#N)[C@@H](c2ccccc2)[C@@H]1CO	none
COc1cccc(-c2ccc([C@H]3[C@H]4CN(C(=O)C5CCCCC5)CC(=O)N4[C@H]3CO)cc2)c1	IDE exosite FP -3.4
CCS(=O)(=O)N1CCCCN2[C@@H](CO)[C@H](c3ccc(C#Cc4ccccc4OC)cc3)[C@@H]2C1	IDE exosite FP -5.9
CC(=O)N1CCCCN2[C@H](CO)[C@H](c3ccc(-c4cccc(C)c4)cc3)[C@H]2C1	IDE exosite FP -12
O=C(C[C@H]1CC[C@@H]2[C@H](COC[C@H](O)CN2C(=O)c2ccccc2F)O1)NCc1ccc(Cl)c(Cl)c1	none
CC(C)[C@@H]1CC=CC[C@H](C)Oc2ccccc2C(=O)N(C)[C@@H](Cc2ccccc2)C(=O)N1 (mixture of isomers)	none
COCC(=O)N1CCCCN2[C@H](CO)[C@@H](c3ccc(-c4ccc(OC)cc4)cc3)[C@H]2C1	none

Source: PubChem BioAssay (Broad Institute)
